According to PubChem BioAssay AID1159580 (chemical genetic matrix, 2015):
Where “and” joins values, the source holds several entries; their conditions need not be identical. Identical values can stand only once. Hit rate of the full screen: of about 5,500 compounds, about 2,000 (36%) were called active. Not shown: some 18% with an inconclusive outcome. Cut-off read from the data, not from the text of the source: active = normalized growth mostly below about 0.91 (no sharp cut-off); inconclusive = no clear call, values can overlap the other calls; inactive = mostly above about 0.92. The list shows a part of the results.

Experiment: chemical genetic growth profiling, strain panel (AID 1159580);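 note: tested at 20 µM; growth read once vehicle control cultures reached saturation at 30 °C; 1 = growth at the plate median or of vehicle wells; lower values mean less growth of the strain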
Details: S. cerevisiae deletion strains, growth OD

Measured: normalized growth

CC(C)=CCC1=C(O)c2ccccc2C(=O)C1=O
inactive: locus YAL013W, strain DEP1, hits give low values 0.949 | locus YBR021W, strain FUR4, hits give low values 1.05 | locus YBR229C, strain ROT2, hits give low values 0.963 | locus YDL035C, strain GPR1, hits give low values 0.97 | locus YDL074C, strain BRE1, hits give low values 0.994 | locus YDL101C, strain DUN1, hits give low values 0.951 | locus YDL134C, strain PPH21, hits give low values 0.958 | locus YDR101C, strain arx1, hits give low values 0.941 | locus YDR150W, strain NUM1, hits give low values 0.934 | locus YDR162C, strain NBP2, hits give low values 0.872 | locus YDR195W, strain ref2 0.976 | locus YDR502C, strain sam2, hits give low values 0.968 | locus YEL061C, strain CIN8, hits give low values 0.932 | locus YER110C, hits give low values 0.96 | locus YER155C, strain BEM2, hits give low values 0.962 | locus YER167W, strain BCK2, hits give low values 0.956 | locus YGL240W, strain doc1, hits give low values 0.924 | locus YGL248W, strain PDE1, hits give low values 0.964 | locus YGR078C, strain PAC10, hits give low values 0.986 | locus YGR135W, strain pre9, hits give low values 0.953 | locus YGR229C, strain SMI1, hits give low values 0.992 | locus YGR252W, strain gcn5, hits give low values 1 | locus YHR013C, strain ard1, hits give low values 0.904 | locus YHR030C, strain SLT2, hits give low values 0.936 and 0.964 | locus YHR079C, strain IRE1 (second series), hits give low values 0.941 | locus YHR079C, strain IRE1, hits give low values 0.961 | locus YHR094C, strain hxt1, hits give low values 0.96 | locus YHR129C, strain ARP1, hits give low values 0.952 | locus YHR200W, strain rpn10, hits give low values 0.932 | locus YIL066C, strain RNR3, hits give low values 0.965 | locus YIL073C, strain SPO22, hits give low values 0.824 | locus YIR030C, strain dcg1, hits give low values 0.945 | locus YJL095W, strain BCK1, hits give low values 0.944 and 0.936 | locus YJL134W, strain LCB3, hits give low values 0.95 | locus YJL168C, strain set2, hits give low values 0.95 | locus YJL187C, strain SWE1 (second series), hits give low values 0.957 | locus YJR043C, strain POL32, hits give low values 1.04 | locus YJR066W, strain TOR1, hits give low values 0.875
active: locus YAL021C, strain ccr4, hits give low values 0.748 | locus YAL026C, strain drs2, hits give low values 0.472 | locus YAL030W, strain snc1, hits give low values 0.799 | locus YBL061C, strain skt5, hits give low values 0.774 | locus YBR009C, strain hhf1, hits give low values 0.804 | locus YBR023C, strain chs3, hits give low values 0.749 | locus YBR171W, strain sec66, hits give low values 0.707 | locus YBR231C, strain swc5, hits give low values 0.718 | locus YBR279W, strain paf1, hits give low values 0.76 | locus YCL011C, strain gbp2, hits give low values 0.795 | locus YCL016C, strain dcc1, hits give low values 0.762 | locus YCL029C, strain bik1, hits give low values 0.899 | locus YCL069W, strain vba3, hits give low values 0.675 | locus YCR088W, strain abp1, hits give low values 0.799 | locus YDL005C, strain med2, hits give low values 0.759 | locus YDL040C, strain nat1, hits give low values 0.843 | locus YDL185W, strain tfp1, hits give low values 0.86 | locus YDL192W, strain arf1, hits give low values 0.896 | locus YDR001C, strain nth1, hits give low values 0.816 | locus YDR069C, strain doa4, hits give low values 0.719 | locus YDR137W, strain rgp1, hits give low values 0.328 | locus YDR159W, strain sac3, hits give low values 0.549 | locus YDR297W, strain sur2, hits give low values 0.832 | locus YDR318W, strain mcm21, hits give low values 0.902 | locus YDR334W, strain swr1, hits give low values 0.795 | locus YDR335W, strain msn5, hits give low values 0.514 | locus YDR388W, hits give low values 0.928 | locus YDR392W, strain spt3, hits give low values 0.703 | locus YEL003W, strain gim4, hits give low values 0.788 | locus YEL037C, strain rad23, hits give low values 0.825 | locus YEL061C, strain CIN8 (second series), hits give low values 0.799 | locus YER015W, strain faa2, hits give low values 0.648 | locus YER016W, strain bim1, hits give low values 0.635 | locus YER111C, strain swi4, hits give low values 0.564 | locus YER155C, strain BEM2 (second series), hits give low values 0.792 | locus YFR010W, strain ubp6, hits give low values 0.752 | locus YGL078C, strain dbp3, hits give low values 0.914 | locus YGL086W, strain mad1, hits give low values 0.879 | locus YGL167C, strain pmr1, hits give low values 0.0913 | locus YGL173C, strain kem1, hits give low values 0.745 | locus YGL227W, strain vid30, hits give low values 0.767 | locus YGL253W, strain hxk2, hits give low values 0.592 | locus YHR027C, strain rpn1, hits give low values 0.537 | locus YHR142W, strain chs7, hits give low values 0.421 | locus YIL125W, strain kgd1, hits give low values 0.93 | locus YJL092W, strain hpr5, hits give low values 0.793 | locus YJL095W, strain BCK1 (second series), hits give low values 0.675 | locus YJL115W, strain asf1, hits give low values 0.861 | locus YJL129C, strain trk1, hits give low values 0.554 | locus YJL154C, strain vps35, hits give low values 0.815 | locus YJL164C, strain tpk1, hits give low values 0.775 | locus YJL166W, strain qcr8, hits give low values 0.714 | locus YJL187C, strain SWE1, hits give low values 0.789
